The values that follow come from PubChem BioAssay (Tox21).

Test [1] can be described thus: qHTS assay to identify small molecule antagonists of the retinoid-related orphan receptor gamma (ROR-gamma) signaling pathway - cell viability counter screen (AID 1159520). Further: nearly all actives have a fitted effect of over 50% in size. Further: potency means the concentration at half of the fitted maximal effect. On activity, negative = cytotoxicity: on the % scale 0 is the no-effect control and ±100 the full control effect. The procedure, abridged: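 Tet-on ROR gamma CHO cells (1,000/well) were plated 4 hr, given compounds in DMSO for 2 hr at 37 C, then induced with 1 uM final doxycycline for 16 hr. Viability was read as ATP by CellTiter-Glo luminescence after 30 min.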
For orientation: qHTS replaces the single test concentration by a dilution series.

The target in test [2] is Nuclear receptor ROR-gamma (Homo sapiens) (UniProt P51449). In words: qHTS assay to identify small molecule antagonists of the retinoid-related orphan receptor gamma (ROR-gamma) signaling pathway (AID 1159521; further: nearly all actives have a fitted effect of over 50% in size; further: potency means the concentration at half of the fitted maximal effect;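 on activity change, negative = inhibition: CHO cells with doxycycline inducible ROR-gamma driving an RORE luciferase reporter; top concentration of the series differs between compounds; on the % scale 0 is the no-effect control and ±100 the full control effect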). An outline of the steps:
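Screening format: cell-based luciferase reporter in CHO cells with doxycycline-inducible RORγ. Compound pre-exposure lasts 2 h, doxycycline is 1 uM final, induction runs 16 h at 37 C, and ONE-Glo luminescence is read.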

Test [3] can be described thus: qHTS assay to identify small molecule agonists of the AP-1 signaling pathway - cell viability counter screen (AID 1159525; calls by dose curve; further: nearly all actives have a fitted effect of over 55% in size; further: potency means the concentration at half of the fitted maximal effect). The procedure, abridged: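 Each titration point was normalised to DMSO and tetra n-octyl ammonium bromide controls. The read was Cell Titer Glo luminescence after 30 min at RT, following 5 h compound exposure of ME-180 AP-1-bla cells at 37 °C.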

A short description of test [4]: qHTS assay to identify small molecule agonists of the AP-1 signaling pathway (AID 1159526; calls by dose curve; further: on the % scale 0 is the no-effect control and ±100 the full control effect).
For test [5], the target named is Retinoic acid receptor RXR-alpha (Homo sapiens) (UniProt P19793). The experiment in a line: qHTS assay to identify small molecule agonists of the RXR signaling pathway (AID 1159527; calls by dose curve; further: on the % scale 0 is the no-effect control and ±100 the full control effect; nearly all actives have a fitted effect of over 35% in size). The procedure, abridged: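 Fluorescence ratio readout (460 vs 530 nm) from GeneBLAzer RXR-alpha HEK 293T cells after 16 hr compound treatment; cells seeded 5 hr beforehand in low-serum, charcoal-stripped medium.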

The nature of test [6]: qHTS assay to identify small molecule agonists of the RXR signaling pathway - cell viability counter screen (AID 1159529). Further: nearly all actives have a fitted effect of over 50% in size. Further: potency means the concentration at half of the fitted maximal effect.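 On activity change, negative = cytotoxicity: HEK 293T cells carrying an RXR-alpha UAS beta-lactamase reporter; series mostly up to about 77 µM; on the % scale 0 is the no-effect control and ±100 the full control effect.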 The procedure, abridged: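 Viability read-out for the RXR-alpha agonist qHTS: luminescent CellTiter-Glo signal after 30 min at RT. HEK 293T bla reporter cells, 2% charcoal-stripped FBS, 16 hr compound incubation; tetraoctyl ammonium bromide as cytotoxic control.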

Test [7] in a line: qHTS assay to identify small molecule antagonists of the retinoid acid receptor (RAR) signaling pathway - cell viability counter screen (AID 1159551). Further: nearly all actives have a fitted effect of over 35% in size. Further: potency means the concentration at half of the fitted maximal effect. An outline of the steps:
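Cytotoxicity counter screen: ATP content quantified by CellTiter-Glo luminescence in C3RL4 cells treated 6 hr at 37 C with compound and retinol (1 uM final). Cells plated at 1,000/well and cultured overnight before dosing.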

Test [8] in a line: qHTS assay to identify small molecule antagonists of the retinoic acid receptor (RAR) signaling pathway (AID 1159552; further: nearly all actives have a fitted effect of over 50% in size; further: potency means the concentration at half of the fitted maximal effect). An outline of the steps:
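Using a RARE-driven luciferase construct in C3RL4 cells, retinol at 1 uM final provided the agonist stimulus while compounds were co-applied. After 6 hours at 37 C, luminescence was recorded to flag inhibitors of retinol signaling.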

Test [9] can be described thus: qHTS assay to identify small molecule agonists of the peroxisome proliferator-activated receptor delta (PPARd) signaling pathway - cell viability counter screen (AID 743211). Further: potency means the concentration at half of the fitted maximal effect; nearly all actives have a fitted effect of over 55% in size. An outline of the steps: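 Following 5 h plating at 37 C and 5% CO2, PPARd UAS-bla HEK293H cells took up test compounds for 17 h. Viability was quantified by luminescence 30 min after CellTiter-Glo addition at room temperature.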

Test [10] can be described thus: qHTS assay to identify small molecule antagonists of the peroxisome proliferator-activated receptor delta (PPARd) signaling pathway - cell viability counter screen (AID 743213). An outline of the steps: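 CellTiter-Glo was added to PPARd-bla HEK293H wells following 17 h compound treatment in the presence of 300 nM L165041. Luminescence was recorded after 30 min at room temperature.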

A short description of test [11]: qHTS assay to identify small molecule agonists of the farnesoid-X-receptor (FXR) signaling pathway - cell viability counter screen (AID 743218). Further: potency means the concentration at half of the fitted maximal effect; nearly all actives have a fitted effect of over 45% in size. The procedure, abridged: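 Viability counter screen in the same wells: CellTiter-Glo luminescence, 30 min room-temperature incubation, measured after the beta-lactamase read. Cells were GeneBLAzer FXR-UAS-bla HEK 293T, compound-treated 16 h at 37C.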

A short description of test [12]: qHTS assay to identify small molecule antagonists of the farnesoid-X-receptor (FXR) signaling pathway - cell viability counter screen (AID 743221; active means well fitted cell-killing curve with a large enough effect in the repeat runs, not every such curve was filed as active). An outline of the steps: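 Compound effects on cell number were measured as CellTiter-Glo luminescence in HEK 293T cells expressing FXR-UAS-bla, after 16 h at 37 C with 50 uM CDCA (final).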
The nature of test [13]: qHTS assay to identify small molecule agonists of the vitamin D receptor (VDR) signaling pathway - cell viability counter screen (AID 743224). The procedure, abridged:
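Counter screen run in the same wells as the VDR-bla reporter assay: CellTiter-Glo luminescence, 30 min at room temperature, after 16 h compound treatment at 37C of cells pre-plated for 4 h.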

A short description of test [14]: qHTS assay to identify small molecule antagonists of the vitamin D receptor (VDR) signaling pathway - cell viability counter screen (AID 743225). The procedure, abridged:
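In this counter screen, VDR-bla HEK 293T cells receive test compound plus 3 nM final calcitriol for 16 h at 37C. Room-temperature steps of 2 h with the beta-lactamase substrate, then 30 min with CellTiter-Glo, precede the luminescence read.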

Records with an inconclusive call do not appear. A number with no mark means an inactive call. Activity calls are given as the source filed them. Unless noted, the call rests on the fitted dose curve; in most records, active means well fitted curve in the direction sought with a large enough effect in the repeat runs; inconclusive means weak or mixed curves; inactive means no such curve, though single readings can be large; an effect the other way counts as inactive or inconclusive.

Chain of Retinoic acid receptor RXR-alpha (Homo sapiens) (P19793 whole entry, looked up): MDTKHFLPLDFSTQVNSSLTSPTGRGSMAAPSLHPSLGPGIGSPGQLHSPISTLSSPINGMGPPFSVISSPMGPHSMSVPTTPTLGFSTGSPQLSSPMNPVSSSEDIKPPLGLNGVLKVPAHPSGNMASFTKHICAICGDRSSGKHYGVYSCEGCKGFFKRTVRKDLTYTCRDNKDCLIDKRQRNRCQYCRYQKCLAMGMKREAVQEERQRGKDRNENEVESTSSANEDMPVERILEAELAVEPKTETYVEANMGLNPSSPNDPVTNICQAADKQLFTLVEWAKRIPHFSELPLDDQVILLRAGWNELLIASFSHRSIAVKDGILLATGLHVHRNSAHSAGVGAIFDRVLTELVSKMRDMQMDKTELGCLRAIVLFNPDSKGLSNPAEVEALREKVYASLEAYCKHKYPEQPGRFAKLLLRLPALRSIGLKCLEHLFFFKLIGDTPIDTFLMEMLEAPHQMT

For `Nc1cc([N+](=O)[O-])cc(Cl)c1O`, the Potency result in test [1], in [2], in test [3], in test [4], in test [5] and in [6] was “inactive” each time. Also, the Potency entry in test [7] and in [8] was “inactive” in each case.

Regarding `COCCC(=O)OC`, the Potency entry in [1], in test [2], in test [3], in [5], in test [6] and in test [7] was “inactive” throughout. Moreover, the Potency result in test [8] is “inactive”.

`C1=CCCC1`: the Potency result in [1], in test [2], in [3], in [4], in [5] and in [6] was “inactive” each time. The Potency result in test [7] and in [8] was “inactive” in each case.

`CN(C)CCOc1ccc(/C(=C(/CCCl)c2ccccc2)c2ccccc2)cc1`: the Potency in test [9] was 14.5 µM (active); in [10] it was 10.3 µM (active); in test [11], 20.5 µM (active); in test [12], 40.9 µM (active); in [13], 12.9 µM (active); in [14] it was 12.9 µM (active). Also, the Potency in test [1] is 51 µM (active); in test [2], 22.8 µM (active); in test [3] it was 36.4 µM (active); in test [6] it was 18.3 µM (active); in test [7], 51 µM (active); in test [8], 57.2 µM (active).

Consider `Cc1cccc2c1ccc1ccccc12`, for which the Potency result in test [1], in test [2], in test [3], in [4], in test [5] and in test [6] was “inactive” each time. For the same compound, the Potency entry in test [7] and in test [8] was “inactive” in each case.

Turning to `CCOC(=O)[C@H](C)O`, the Potency entry in test [1], in test [2], in [3], in [4], in [5] and in test [7] was “inactive” each time. Moreover, the Potency result in test [8] is “inactive”.

`C=CC(=O)OCCOC1C2CCC1C1CC=CC12` (stereo not given): in test [1], the activity, negative = cytotoxicity was 1.32% [at 19 µM]. Also, in test [2], the activity change, negative = inhibition was 0.993% [at 19 µM]. Moreover, the viability change, negative = cytotoxic in test [3] was -20.2% [at 15.8 µM]. In [4], the activation was -3.6% [at 15.8 µM]. The figures for the activity change, negative = cytotoxicity in [6] and in test [7] were -24% [at 15.8 µM] and -0.0183% [at 19 µM], respectively.

On to `NC(=O)C1CO1` (stereo not given), for which the Potency result in test [1], in test [2], in [3], in test [5], in test [7] and in [8] was “inactive” throughout.

On to `O=C(O)CN(CCCN(CC(=O)O)CC(=O)O)CC(=O)O`, for which the activity, negative = cytotoxicity in test [1] is 3.4% [at 19 µM]. The activity change, negative = inhibition in test [2] is -18.7% [at 19 µM]. The viability change, negative = cytotoxic in test [3] is -3.53% [at 15.8 µM]. In addition, the figures for the activation in test [4] and in test [5] were 3.51% [at 15.8 µM] and 0.262% [at 15.8 µM], respectively. The activity change, negative = cytotoxicity in [6] is -1.37% [at 15.8 µM]; in test [7] it was 0.537% [at 19 µM].

As to `C=C1CC[C@H]2O[C@]2(C)CC[C@@H]2[C@@H]1CC2(C)C`, the Potency result in test [1], in [2], in [3], in test [4], in test [5] and in [6] was “inactive” in each case. Also, the Potency result in [7] was “inactive”.

Consider `C/C=C/C(=O)C1=C(C)C=CCC1(C)C`, for which the Potency result in test [1], in [2], in test [3], in [4], in [5] and in [6] was “inactive” throughout. Moreover, the Potency entry in test [7] was “inactive”.

`NCc1ccco1`: the Potency entry in test [1], in test [2], in test [3], in [5], in test [6] and in [7] was “inactive” throughout.

Turning to `CSc1ccc(O)cc1C`, in [1], the Potency entry is “inactive”.
